{
  "source": "PubChem BioAssay AID1851",
  "about": "(National Center for Advancing Translational Sciences (NCATS), 2009)",
  "note": "Where “and” joins values, the source holds several entries; their conditions need not be identical. Equal values may be shown once. Screen size: about 16,000 compounds; about 4,000 (25%) were called active. Not shown: some 26% with an inconclusive outcome. Calls follow the shape of the dose curve; as a rule, active = well fitted curve in the direction sought with a large enough effect; inconclusive = small, poorly fitted or top-dose-only effect, or effect the other way; inactive = no such curve, though single readings can be large or run the other way. These entries were drawn from the full list. The source holds several records for some structures; these can differ, active in one and inactive in another. % is scaled to controls: 0 for no effect and ±100 for the full control effect.",
  "data": [
    {"target": "Cytochrome P450 2C9 (Homo sapiens) (UniProt P11712)", "sequence (P11712 whole entry, looked up)": "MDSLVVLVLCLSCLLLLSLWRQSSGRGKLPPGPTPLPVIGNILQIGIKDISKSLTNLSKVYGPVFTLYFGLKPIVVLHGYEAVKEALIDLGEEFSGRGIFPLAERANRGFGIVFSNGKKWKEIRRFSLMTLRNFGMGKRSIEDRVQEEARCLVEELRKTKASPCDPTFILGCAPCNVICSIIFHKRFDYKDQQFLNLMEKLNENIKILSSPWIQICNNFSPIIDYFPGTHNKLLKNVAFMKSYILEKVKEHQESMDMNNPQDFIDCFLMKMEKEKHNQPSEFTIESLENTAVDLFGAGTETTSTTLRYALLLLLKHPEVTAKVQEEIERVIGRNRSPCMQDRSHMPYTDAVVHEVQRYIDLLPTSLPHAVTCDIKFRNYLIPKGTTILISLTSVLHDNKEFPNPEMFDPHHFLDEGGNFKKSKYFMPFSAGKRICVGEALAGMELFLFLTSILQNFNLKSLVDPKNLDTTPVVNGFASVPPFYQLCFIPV", "experiment": "Cytochrome panel assay with activity outcomes", "details": "recombinant CYP, pro-luciferin dealkylation, luminescence, p450-cyp2c9; series mostly up to 57.1 µM; activity, negative = inhibition: at the top concentration", "values": [
      {"smiles": "CC(C)(CO)N1CCN(C(=S)Nc2ccccc2)CC1", "activity, negative = inhibition": "10.3% [at 11.4 µM] (inactive)"},
      {"smiles": "CN(C)C(=O)c1ccc(-c2nccc(NCc3ccccc3)n2)cc1", "activity, negative = inhibition": "-14% [at 2.29 µM] (inactive)"},
      {"smiles": "CCCn1nc(Oc2nc(NCC)nc(NCC)n2)ccc1=O", "activity, negative = inhibition": "-26.2% (inactive)"},
      {"smiles": "CCNc1ncc2nc(-c3cn(C)c4ccccc34)c(=O)n(Cc3cccs3)c2n1", "AC50": "20 µM (active)"},
      {"smiles": "CCc1c2c(nc3cccc(OC)c13)OC(CC)C2", "note": "(configuration not stated)", "activity, negative = inhibition": "0.447% (inactive)"},
      {"smiles": "CN1CCN(c2ncc3nc(-c4cc(F)cc(F)c4)c(=O)n(C4CC4)c3n2)CC1", "AC50": "10 µM (active)"},
      {"smiles": "O=C(NCC1CCCO1)c1nn2c(c1Cl)NC(c1ccc(F)cc1)CC2C(F)(F)F", "note": "(configuration not stated)", "AC50": "25.1 µM (active)"},
      {"smiles": "CN(C)CCC[C@@]1(c2ccc(F)cc2)OCc2cc(C#N)ccc21", "AC50": "inactive and 3.16 µM (active)"},
      {"smiles": "C/C(=N\\NC(=O)c1ccncc1)c1ccc2ccccc2c1O", "AC50": "0.1 µM (active)"},
      {"smiles": "c1cncc(-c2cc(-c3cc(-c4cccnc4)n[nH]3)[nH]n2)c1", "activity, negative = inhibition": "8.46% [at 11.4 µM] (inactive)"},
      {"smiles": "CCS(=O)(=O)N1CCC(C(=O)NCc2ccco2)CC1", "activity, negative = inhibition": "-2.6% (inactive)"},
      {"smiles": "CN1CCN(c2ncc3nc(-c4cccs4)c(=O)n(CCc4ccccc4)c3n2)CC1", "activity, negative = inhibition": "3.63% (inactive)"},
      {"smiles": "Cc1cccc(CNc2nc(-c3cccnc3)nc3ccccc23)c1", "activity, negative = inhibition": "-13% [at 2.29 µM] (inactive)"},
      {"smiles": "O=c1c(-c2cccc(Cl)c2)nc2cncnc2n1-c1ccccc1", "AC50": "10 µM (active)"},
      {"smiles": "Cc1cccc(Oc2ncc(-c3ccc(Cl)cc3)cn2)c1C", "activity, negative = inhibition": "-23% (inactive)"},
      {"smiles": "CCOc1[nH]n(-c2ccccc2)c(=O)c1C=Nc1ccc(Cl)cc1", "activity, negative = inhibition": "-81.7% (inactive)"},
      {"smiles": "C#C[C@H](N)CCC(=O)O", "activity, negative = inhibition": "13.6% (inactive)"},
      {"smiles": "Cc1ccc(/C=C/c2ccc(=O)n(Cc3ccc(Cl)cc3Cl)n2)cc1", "AC50": "3.16 µM (active)"},
      {"smiles": "Cc1ccc(S(=O)(=O)Oc2cc(S(=O)(=O)O)cc3cc(S(=O)(=O)O)cc(N)c23)cc1", "activity, negative = inhibition": "-5.74% [at 11.4 µM] (inactive)"},
      {"smiles": "Oc1c(CN2CCCCC2)cc(Br)c2cccnc12", "activity, negative = inhibition": "-18.6% (inactive)"},
      {"smiles": "O=C(CN(Cc1ccccc1Cl)C(=O)c1ccc(CN2CCOCC2)o1)NCC1CCCO1", "note": "(configuration not stated)", "activity, negative = inhibition": "-3.33% (inactive)"},
      {"smiles": "COc1ncc2nc(-c3ccccc3)c(=O)n(-c3ccccc3)c2n1", "AC50": "inactive"},
      {"smiles": "CCOCCCn1cnc2c(c1=O)c1nc3ccccc3nc1n2-c1ccccc1", "AC50": "15.8 µM (active)"},
      {"smiles": "CCNc1ncc2nc(-c3cccc(C#N)c3)c(=O)n(CCC#N)c2n1", "activity, negative = inhibition": "-9.32% (inactive)"},
      {"smiles": "Cc1cccc(C)c1OC[C@@H](N)C(C)C", "activity, negative = inhibition": "-6.12% (inactive)"},
      {"smiles": "CC1CCCC(C)N1CC(O)COCC1COc2ccccc2O1", "note": "(configuration not stated)", "activity, negative = inhibition": "-11.1% (inactive)"},
      {"smiles": "OC(Cc1nc2ccccc2[nH]1)c1ccccc1Cl", "note": "(configuration not stated)", "AC50": "14.1 µM (active)"},
      {"smiles": "O=C(c1ccccc1)[C@H](Nc1ccc2ccccc2c1)c1ccccc1", "activity, negative = inhibition": "-6.81% [at 11.4 µM] (inactive)"},
      {"smiles": "COc1ccccc1-c1ccc2ncnc(N3CCOCC3)c2c1", "activity, negative = inhibition": "-16.7% [at 2.29 µM] (inactive)"},
      {"smiles": "Cc1ccc(/C=N/n2c(COc3ccccc3)n[nH]c2=S)s1", "AC50": "4.47 µM (active)"},
      {"smiles": "CN1CCN([C@@H]2Cc3ccccc3Sc3ccc(Cl)cc32)CC1", "activity, negative = inhibition": "-20.1% (inactive)"},
      {"smiles": "CCOC(=O)COc1cc(OCC(=O)OCC)c2c(=O)cc(-c3ccccc3)oc2c1", "AC50": "8.91 µM (active)"},
      {"smiles": "O=C(Nc1ccnc(-c2cccnc2)n1)c1ccccc1Cl", "AC50": "15.8 µM (active)"},
      {"smiles": "CN(C)C(=O)c1ccc(-c2nc(NCc3cccs3)c3ccccc3n2)cc1", "activity, negative = inhibition": "-26.2% [at 2.29 µM] (inactive)"},
      {"smiles": "COc1ccc2cc3cc(C(=O)NCc4ccc5c(c4)OCO5)oc3nc2c1", "AC50": "4.47 µM (active)"},
      {"smiles": "CC(C)/C(=N/[N+](C)(C)C)c1ccccc1", "activity, negative = inhibition": "9.65% [at 11.4 µM] (inactive)"},
      {"smiles": "Cc1ccc([C@@H](O)c2cnc(C)n2Cc2ccccc2)cc1", "activity, negative = inhibition": "-18.2% [at 11.4 µM] (inactive)"},
      {"smiles": "COC(=O)CSC(C(=O)Nc1ccc(C)c(C)c1)c1ccccc1", "note": "(configuration not stated)", "AC50": "1.78 µM (active)"},
      {"smiles": "Cc1ccc(NC(=O)NCCCc2ccccc2)cc1", "AC50": "11.2 µM (active)"},
      {"smiles": "COc1ccc(NC(=S)Nc2ccccc2)cc1", "activity, negative = inhibition": "-15.3% [at 11.4 µM] (inactive)"},
      {"smiles": "O=S(=O)(C=C(c1ccccc1)c1ccccc1)c1ccccc1", "AC50": "7.08 µM (active)"},
      {"smiles": "Cc1cnc(CNc2nc(-c3ccc(C(=O)N(C)C)cc3)nc3ccccc23)cn1", "activity, negative = inhibition": "6.85% [at 2.29 µM] (inactive)"},
      {"smiles": "CCOc1ccc2ccccc2c1C(=O)N[C@@H]1C(=O)N2[C@@H]1SC(C)(C)[C@@H]2C(=O)O", "activity, negative = inhibition": "-13.4% [at 25.6 µM] (inactive)"},
      {"smiles": "COC(=O)N1CCC2(CC1)CCN(c1ccncc1)CC2", "activity, negative = inhibition": "14.6% (inactive)"},
      {"smiles": "O=C(CCCNS(=O)(=O)c1cccc2nsnc12)NCCc1ccccc1", "AC50": "11.2 µM (active)"},
      {"smiles": "C=C(Br)CN(C)CC(=C)Br", "activity, negative = inhibition": "2.22% [at 11.4 µM] (inactive)"},
      {"smiles": "Nc1ccc(N2C(=O)c3ccccc3C2=O)c(Cl)c1", "activity, negative = inhibition": "12.8% (inactive)"}
    ]}
  ]
}
